Experiments:
Test in all cases: DAPPL (digital affinity profiling via proximity ligation, sequencing); 10 mM Tris-HCl pH 7.5, 50 mM NaCl, 1 mM DTT, 4% glycerol, room temperature, 30 min; GST-TFs on glutathione beads, 16-mer random dsDNA library, 0.1% formaldehyde crosslink after washing; high values mean tight binding
Settings in all cases: protein: recombinant; tags: N-terminal GST; dsDNA, one strand shown
FLI1 = molecular target: T1, FLI1 (Homo sapiens, UniProt Q01543 1-452)
T1 sequence: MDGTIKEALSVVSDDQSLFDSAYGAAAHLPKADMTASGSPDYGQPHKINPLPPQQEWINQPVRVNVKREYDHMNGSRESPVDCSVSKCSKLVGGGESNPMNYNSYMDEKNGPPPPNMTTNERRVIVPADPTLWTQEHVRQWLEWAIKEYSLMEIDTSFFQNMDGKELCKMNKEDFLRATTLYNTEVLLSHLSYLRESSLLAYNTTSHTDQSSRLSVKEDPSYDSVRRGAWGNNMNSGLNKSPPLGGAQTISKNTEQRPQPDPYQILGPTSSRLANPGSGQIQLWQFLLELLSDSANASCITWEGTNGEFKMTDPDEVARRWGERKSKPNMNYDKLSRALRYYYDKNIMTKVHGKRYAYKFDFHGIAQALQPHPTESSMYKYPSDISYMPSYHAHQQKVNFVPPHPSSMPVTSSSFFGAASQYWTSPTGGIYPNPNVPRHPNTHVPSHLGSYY
Summary of the method: (§1)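 After expression in yeast as GST fusions, human transcription factors were bound to glutathione beads, DNA-barcoded and mixed with a tag-only sample. The pools were incubated with 200 nmole of a 16-mer random double-stranded DNA library in Tris/NaCl/DTT/glycerol buffer (30 min, room temperature), washed and crosslinked with 0.1% formaldehyde. Proximity ligation with BsaI/T4 ligase ran for 1 h at 37 °C, before PCR amplification and sequencing on an Illumina NextSeq500. Binding signal is a hexamer's read frequency for a factor divided by its frequency for the tag-only sample.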

ELK1 = molecular target: T2, ELK1 (Homo sapiens, UniProt P19419 1-428)
T2 sequence: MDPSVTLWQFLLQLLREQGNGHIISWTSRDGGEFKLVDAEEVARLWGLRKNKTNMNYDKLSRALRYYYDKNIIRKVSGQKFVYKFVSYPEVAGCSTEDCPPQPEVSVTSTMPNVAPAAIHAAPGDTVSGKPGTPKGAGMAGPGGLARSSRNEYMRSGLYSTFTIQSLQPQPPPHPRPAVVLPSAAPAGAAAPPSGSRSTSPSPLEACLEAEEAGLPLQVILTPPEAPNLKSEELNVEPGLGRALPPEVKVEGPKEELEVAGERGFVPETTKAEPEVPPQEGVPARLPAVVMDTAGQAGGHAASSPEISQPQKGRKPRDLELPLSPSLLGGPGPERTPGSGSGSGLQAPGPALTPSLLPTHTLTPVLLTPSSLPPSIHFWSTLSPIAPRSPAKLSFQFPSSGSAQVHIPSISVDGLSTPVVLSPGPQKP
Summary of the method: as §1

GABPA = molecular target: T3, GABPA (Homo sapiens, UniProt Q06546 1-454)
T3 sequence: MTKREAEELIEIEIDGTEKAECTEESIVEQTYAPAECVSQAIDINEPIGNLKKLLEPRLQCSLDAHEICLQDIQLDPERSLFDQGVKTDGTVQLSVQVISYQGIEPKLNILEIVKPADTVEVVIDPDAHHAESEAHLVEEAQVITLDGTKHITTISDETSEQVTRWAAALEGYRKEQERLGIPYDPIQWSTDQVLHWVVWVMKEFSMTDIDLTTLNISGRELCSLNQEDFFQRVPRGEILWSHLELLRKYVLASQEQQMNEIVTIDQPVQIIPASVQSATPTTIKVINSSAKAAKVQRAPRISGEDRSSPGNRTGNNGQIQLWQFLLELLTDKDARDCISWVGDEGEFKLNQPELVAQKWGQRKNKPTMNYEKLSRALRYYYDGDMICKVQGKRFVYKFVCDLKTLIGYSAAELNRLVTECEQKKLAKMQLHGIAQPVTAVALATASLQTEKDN
Summary of the method: as §1

ERG = molecular target: T4, ERG (Homo sapiens, UniProt P11308 1-479)
T4 sequence: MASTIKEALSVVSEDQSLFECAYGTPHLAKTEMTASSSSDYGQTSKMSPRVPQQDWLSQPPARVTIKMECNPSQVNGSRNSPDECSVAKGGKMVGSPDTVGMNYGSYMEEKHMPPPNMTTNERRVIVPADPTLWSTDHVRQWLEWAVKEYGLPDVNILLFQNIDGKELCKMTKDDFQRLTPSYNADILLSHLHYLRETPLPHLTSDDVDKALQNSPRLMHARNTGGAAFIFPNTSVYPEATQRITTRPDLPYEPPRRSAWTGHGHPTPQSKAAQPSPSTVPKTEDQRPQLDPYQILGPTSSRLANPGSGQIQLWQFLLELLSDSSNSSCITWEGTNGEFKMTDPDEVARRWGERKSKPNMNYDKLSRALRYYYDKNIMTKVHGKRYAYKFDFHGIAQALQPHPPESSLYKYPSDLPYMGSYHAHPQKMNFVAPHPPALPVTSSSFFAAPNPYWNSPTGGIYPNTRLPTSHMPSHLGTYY
Summary of the method: as §1

ELF1 = ELF1 (Homo sapiens, UniProt P32519 1-619)
Chain of ELF1 (P32519 whole entry): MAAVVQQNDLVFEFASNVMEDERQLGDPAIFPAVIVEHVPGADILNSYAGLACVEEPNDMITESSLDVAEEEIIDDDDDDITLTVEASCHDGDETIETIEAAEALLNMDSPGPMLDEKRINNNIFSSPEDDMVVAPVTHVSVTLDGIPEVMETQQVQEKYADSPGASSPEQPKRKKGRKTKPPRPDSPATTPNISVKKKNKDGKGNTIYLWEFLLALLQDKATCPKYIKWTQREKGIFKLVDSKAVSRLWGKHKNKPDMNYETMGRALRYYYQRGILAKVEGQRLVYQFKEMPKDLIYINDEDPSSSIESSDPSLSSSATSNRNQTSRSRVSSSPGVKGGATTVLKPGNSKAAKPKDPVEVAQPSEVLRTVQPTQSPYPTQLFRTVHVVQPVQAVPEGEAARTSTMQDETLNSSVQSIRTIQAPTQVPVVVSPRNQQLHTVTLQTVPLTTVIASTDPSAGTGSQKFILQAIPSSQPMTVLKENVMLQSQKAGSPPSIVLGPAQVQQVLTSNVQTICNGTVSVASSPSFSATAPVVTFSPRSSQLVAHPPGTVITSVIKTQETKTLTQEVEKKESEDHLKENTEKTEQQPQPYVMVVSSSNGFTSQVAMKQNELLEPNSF
Summary of the method: as §1

EHF = molecular target: T5, EHF (Homo sapiens, UniProt Q9NZC4 1-300)
T5 sequence: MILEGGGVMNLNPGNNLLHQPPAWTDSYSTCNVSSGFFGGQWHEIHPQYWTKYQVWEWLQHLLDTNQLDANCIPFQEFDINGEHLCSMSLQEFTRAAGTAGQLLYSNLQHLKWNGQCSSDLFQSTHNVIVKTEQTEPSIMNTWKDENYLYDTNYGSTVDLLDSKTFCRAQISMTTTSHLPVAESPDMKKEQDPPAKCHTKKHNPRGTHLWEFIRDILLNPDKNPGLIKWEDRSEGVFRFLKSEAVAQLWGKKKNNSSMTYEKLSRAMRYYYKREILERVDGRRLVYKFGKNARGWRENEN
Summary of the method: as §1

SPI1 = SPI1 (Homo sapiens, UniProt P17947 1-270)
Summary of the method: as §1

SPIB = SPIB (Homo sapiens, UniProt Q01892 1-262)
Chain of SPIB (Q01892 whole entry): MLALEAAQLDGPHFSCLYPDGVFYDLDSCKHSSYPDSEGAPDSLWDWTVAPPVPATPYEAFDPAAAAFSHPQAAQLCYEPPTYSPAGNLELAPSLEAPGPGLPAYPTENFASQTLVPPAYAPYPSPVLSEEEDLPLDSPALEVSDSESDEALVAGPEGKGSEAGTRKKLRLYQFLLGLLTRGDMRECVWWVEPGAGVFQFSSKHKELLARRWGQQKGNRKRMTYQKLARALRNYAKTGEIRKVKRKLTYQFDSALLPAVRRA
Summary of the method: as §1

ELK3 = molecular target: T6, ELK3 (Homo sapiens, UniProt P41970 1-407)
T6 sequence: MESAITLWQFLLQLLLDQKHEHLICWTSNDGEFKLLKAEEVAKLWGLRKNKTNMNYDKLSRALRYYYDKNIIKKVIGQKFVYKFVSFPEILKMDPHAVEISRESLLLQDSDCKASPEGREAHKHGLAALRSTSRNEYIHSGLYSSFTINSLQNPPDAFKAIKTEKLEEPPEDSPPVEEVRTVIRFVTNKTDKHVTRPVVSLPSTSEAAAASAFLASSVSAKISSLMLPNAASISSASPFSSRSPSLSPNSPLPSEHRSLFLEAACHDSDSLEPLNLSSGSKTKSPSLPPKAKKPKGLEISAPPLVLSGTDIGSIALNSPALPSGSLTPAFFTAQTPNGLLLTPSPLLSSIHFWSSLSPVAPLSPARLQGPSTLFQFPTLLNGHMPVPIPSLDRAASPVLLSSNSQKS
Summary of the method: as §1

| Sequence | binding signal (FLI1) | binding signal (ELK1) | binding signal (GABPA) | binding signal (ERG) | binding signal (ELF1) | binding signal (EHF) | binding signal (SPI1) | binding signal (SPIB) | binding signal (ELK3) |
| --- | --- | --- | --- | --- | --- | --- | --- | --- | --- |
| CGTATA | 1.12 fold enrichment (6-mer frequency, TF over GST control) | 1.23 fold enrichment (6-mer frequency, TF over GST control) | 1.17 fold enrichment (6-mer frequency, TF over GST control) | 1.11 fold enrichment (6-mer frequency, TF over GST control) | 1.11 fold enrichment (6-mer frequency, TF over GST control) | 1.09 fold enrichment (6-mer frequency, TF over GST control) | 1.13 fold enrichment (6-mer frequency, TF over GST control) | 1.25 fold enrichment (6-mer frequency, TF over GST control) | 1.16 fold enrichment (6-mer frequency, TF over GST control) |
| GGTCTT | 1.14 fold enrichment (6-mer frequency, TF over GST control) | 1.11 fold enrichment (6-mer frequency, TF over GST control) | 1.14 fold enrichment (6-mer frequency, TF over GST control) | 1.09 fold enrichment (6-mer frequency, TF over GST control) | 1.19 fold enrichment (6-mer frequency, TF over GST control) | 1.1 fold enrichment (6-mer frequency, TF over GST control) | 1.18 fold enrichment (6-mer frequency, TF over GST control) | 1.23 fold enrichment (6-mer frequency, TF over GST control) | 1.15 fold enrichment (6-mer frequency, TF over GST control) |
| CTATAC | 1.28 fold enrichment (6-mer frequency, TF over GST control) | 1.22 fold enrichment (6-mer frequency, TF over GST control) | 1.35 fold enrichment (6-mer frequency, TF over GST control) | 1.24 fold enrichment (6-mer frequency, TF over GST control) | 1.31 fold enrichment (6-mer frequency, TF over GST control) | 1.21 fold enrichment (6-mer frequency, TF over GST control) | 1.21 fold enrichment (6-mer frequency, TF over GST control) | 1.16 fold enrichment (6-mer frequency, TF over GST control) | 1.21 fold enrichment (6-mer frequency, TF over GST control) |
| TTCCAA | 1.39 fold enrichment (6-mer frequency, TF over GST control) | 1.19 fold enrichment (6-mer frequency, TF over GST control) | 1.34 fold enrichment (6-mer frequency, TF over GST control) | 1.26 fold enrichment (6-mer frequency, TF over GST control) | 1.31 fold enrichment (6-mer frequency, TF over GST control) | 1.26 fold enrichment (6-mer frequency, TF over GST control) | 1.11 fold enrichment (6-mer frequency, TF over GST control) | 1.29 fold enrichment (6-mer frequency, TF over GST control) | 1.26 fold enrichment (6-mer frequency, TF over GST control) |
| ACTGAT | 1.22 fold enrichment (6-mer frequency, TF over GST control) | 1.31 fold enrichment (6-mer frequency, TF over GST control) | 1.27 fold enrichment (6-mer frequency, TF over GST control) | 1.3 fold enrichment (6-mer frequency, TF over GST control) | 1.28 fold enrichment (6-mer frequency, TF over GST control) | 1.27 fold enrichment (6-mer frequency, TF over GST control) | 1.31 fold enrichment (6-mer frequency, TF over GST control) | 1.19 fold enrichment (6-mer frequency, TF over GST control) | 1.26 fold enrichment (6-mer frequency, TF over GST control) |
| ACGACT | 1.27 fold enrichment (6-mer frequency, TF over GST control) | 1.28 fold enrichment (6-mer frequency, TF over GST control) | 1.36 fold enrichment (6-mer frequency, TF over GST control) | 1.24 fold enrichment (6-mer frequency, TF over GST control) | 1.19 fold enrichment (6-mer frequency, TF over GST control) | 1.17 fold enrichment (6-mer frequency, TF over GST control) | 1.27 fold enrichment (6-mer frequency, TF over GST control) | 1.17 fold enrichment (6-mer frequency, TF over GST control) | 1.24 fold enrichment (6-mer frequency, TF over GST control) |
| AGCTCT | 1.19 fold enrichment (6-mer frequency, TF over GST control) | 1.25 fold enrichment (6-mer frequency, TF over GST control) | 1.17 fold enrichment (6-mer frequency, TF over GST control) | 1.11 fold enrichment (6-mer frequency, TF over GST control) | 1.23 fold enrichment (6-mer frequency, TF over GST control) | 1.18 fold enrichment (6-mer frequency, TF over GST control) | 1.04 fold enrichment (6-mer frequency, TF over GST control) | 1.04 fold enrichment (6-mer frequency, TF over GST control) | 1.15 fold enrichment (6-mer frequency, TF over GST control) |

Source: publication PMC7862700, “An all-to-all approach to the identification of sequence-specific readers for epigenetic DNA modifications on cytosine”
